Inhibition data for 100 compounds are collected here from PubChem BioAssay AID2315 (National Center for Advancing Translational Sciences (NCATS), 2010).

SMILES strings stand for the structures. Screen size: about 290,000 compounds; about 27,000 (9.3%) were called active. The sample holds actives, similar compounds and a random draw of the others, so the mix is not that of the screen. A number with no mark means an inactive call. Cut-off read from the data, not from the text of the source: active = inhibition mostly above about 28% (no sharp cut-off); inactive = mostly below about 43%.

The experiment is described as follows: A qHTS for Small Molecule Inhibitors of Shiga Toxin. Note: 0% is about no effect. The settings on record: Vero cells, Shiga toxin protein synthesis inhibition reporter; at 38.7 µM, active compounds read high. (In general: qHTS replaces the single test concentration by a dilution series.)
Turning to `CCn1cc(C(=O)N2CC(C)CC(C)C2)c(=O)c2cc(S(=O)(=O)N3CCCC3)ccc21` (stereo not given), the inhibition is -9.23%. To `Cc1ccc(Cn2cc(C(=O)NN)c(=O)c3ccc(F)cc32)cc1` belongs -5.32%; to `Cc1ccc(C(=O)Cc2nnc(C)s2)cc1`, 58.4% (active). Take `C=CCNC(=S)N/N=C/c1ccc(OCc2ccccc2)cc1`: the inhibition is -15.4%. Regarding `Cn1c(=O)c(=O)n(C)c2cc(S(=O)(=O)CCC(=O)N3CCCCC3)ccc21`, the inhibition is -4.02%. As for `Cc1ccc(CNC(=O)C(=O)c2cn(CC(=O)N3CCCC3)c3ccccc23)cc1`, the figure is 35.1% (active). Take `Oc1[nH]c2ccc(Br)cc2c1N=Nc1nn[nH]n1`: the inhibition is 2.43%.

Turning to `C=CCN1CN(S(=O)(=O)c2ccc(OC)cc2)c2nc3ccccc3nc21`, the inhibition is 8.86%. For `Cc1ccc(-c2noc(C3CCCN(C(=O)c4cccc(Cl)c4)C3)n2)o1` (stereo not given), the inhibition is 69.1% (active).

As for `CCC1(CC)Cc2ccccc2-c2nc(CCl)[nH]c(=O)c21`, the inhibition is -4.46%. As for `CCC(=O)N1CCc2cc(S(=O)(=O)CCC(=O)N3CCN(c4ccccc4F)CC3)ccc21`, the figure is 0.463%; as for `COCCCNC(=O)COc1cc(C)c(Cl)c(C)c1`, -11.4%. As for `COc1ccc(OCc2cn3c(C)cc(C)nc3n2)cc1`, the figure is 48.1% (active); as for `Cc1ccc(N(Cc2ccc(C(=O)Nc3ccccc3C(=O)NCc3ccco3)cc2)S(C)(=O)=O)cc1C`, -16.6%. As for `CCc1ccc(NC(=O)N2CCN(c3ccccc3)CC2)cc1`, the figure is 20.1%; as for `CCNS(=O)(=O)c1ccc(NC(=O)Nc2cccc(OC)c2)cc1`, -33.1%; as for `CC1CC(C)CN(c2ccc(S(=O)(=O)N3CCOCC3)cc2)C1` (stereo not given), 13.9%.

For `c1ccc(-c2cc(-c3nnc4sc(-c5ccccn5)nn34)[nH]n2)cc1`, the inhibition was 11.6%. Turning to `CNC(=S)N/N=C/c1cn(Cc2ccc(C)cc2)c2ccccc12`, the inhibition was 21.9%. To `S=C(Nc1ccc(Br)cc1Cl)N1CCC2(CC1)OCCO2` belongs 76.2% (active); to `CC(NC(=O)c1cccc2ccccc12)c1ccc2c(c1)CCCC2` (stereo not given), -3.09%. On to `c1ccc(CCc2nc(-c3ccncc3)no2)cc1`, for which the inhibition is 60.1% (active).

As to `COc1ccc(CSc2nnnn2-c2ccc(O)cc2)cc1F`, the inhibition was 19.9%.

On to `NNC(=O)c1nnn(-c2nonc2N)c1CN1CCCC1`, for which the inhibition is -1.91%. Turning to `O=C1c2ccccc2C(=O)c2c1cccc2N1CCN(Cc2ccccc2)CC1`, the inhibition is 47.7%.

Regarding `O=C(Nc1cccc([N+](=O)[O-])c1)N1CCc2ccccc2C1`, the inhibition was 88.6% (active). As for `CSCC[C@H](NC(=O)N1CCn2c1nc1ccccc12)C(=O)NC1CCCCC1`, the figure is 21.5%; as for `COc1cccc(NC(=O)Nc2nnc(N3CCCCC3C)s2)c1` (stereo not given), 53.2% (active). To `CCOC(=O)N1CCN(Cc2nc3cc(NC(=O)CC)ccc3n2CC)CC1` belongs -2.96%; to `CN(C)c1ccc(/C=N/NC(=O)C(O)c2ccc(Br)cc2)cc1` (stereo not given), 20.6%. Take `S=C(NCCCc1ccccc1)Nc1ccc(Br)cc1`: the inhibition was 0.943%.

With `CCOc1ccc(NC(=O)CC2NCCNC2=O)cc1` (stereo not given), the inhibition was 13.1%. To `CCC(=O)Nc1nnc(S(=O)(=O)N(CC(C)C)c2ccccc2)s1` belongs 1.25%. To `COc1ccc(C(=O)Nc2ccc(CN3CCOCC3)cc2)cc1` belongs 80.4% (active); to `O=C1CCC(CCC(=O)N2CCCC(C(=O)c3ccc(Cl)cc3)C2)=NN1` (stereo not given), 12.9%. Regarding `COC(=O)C1=C(O)/C(=C/c2ccc(OCC(=O)Nc3ccccc3)cc2)N=C1C`, the inhibition was -18.9%. To `Cc1cc(=O)oc2cc(OC(C)C(=O)NCCc3ccc(S(N)(=O)=O)cc3)ccc12` (stereo not given) belongs -15.1%; to `COc1ccccc1CN1CCN(C(c2ccccc2)c2ccccc2)CC1`, -13%. For the compound `Cc1cc(NC(=O)CSc2nc(C(C)C)nc3sc4c(c23)CCC(C)C4)no1` (stereo not given), the inhibition was 22.7%. In the case of `COc1ccc(C(=O)NC(=S)NC2CCCCC2)cc1`, the inhibition was 91.2% (active). As for `Cc1ccc2c(c1)N(CC(=O)N1CCCC(C)C1)C(=O)CO2` (stereo not given), the figure is 2.65%; as for `CC(=O)Nc1ccc(-c2nc3ccccc3o2)cc1`, 54.7% (active).

On to `CCN(CC)c1ccc2oc(=O)c(C)nc2c1`, for which the inhibition is 22% (active). As for `S=c1[nH]nc(-c2cc(-c3ccccc3)n[nH]2)n1/N=C/c1c2ccccc2cc2ccccc12`, the figure is -4.79%; as for `O=C(C[C@H]1C(=O)N(c2ccc(F)c(F)c2)C[C@@H]1Cc1ccccc1)Nc1ccccc1`, -3.22%. As for `CCOC(=O)c1c(C)[nH]c2c1-c1ccccc1C(=O)C2=O`, the figure is 31.2%; as for `CN(CCc1ccccn1)C(=O)c1ccc(OC2CCN(Cc3ccccn3)CC2)cc1`, 16%; as for `Cc1cccc(-n2c(C)nc3cc(C(=O)N4CCC5(CC4)OCCO5)ccc32)c1`, 13.6%. As for `Cc1cccc(NC(=O)NC(=S)NC(=O)c2ccccc2)c1`, the figure is 80.2% (active); as for `O=C(Cc1cc(=O)[nH][nH]1)N/N=C/c1ccccc1[N+](=O)[O-]`, 13.6%; as for `COc1ccc(CCNS(=O)(=O)c2cc3c(cc2C)NC(=O)CO3)cc1OC`, 14.5%. For the compound `COc1ccccc1C(=O)N/C(=C/c1ccc2c(c1)OCO2)C(=O)Nc1cccc(C(=O)O)c1`, the inhibition is -9.43%. For `CC(=O)Nc1ccc(S(=O)(=O)Nc2nccc(/C=C/c3ccccc3F)n2)cc1`, the inhibition was 21.8%. As for `Cc1nc(CNS(=O)(=O)c2cccnc2)cs1`, the figure is -1.16%. `O=C(CCNS(=O)(=O)c1cccs1)N1CCN(c2ccc(F)cc2)CC1`: the inhibition was -7.67%. To `Cc1ccc(NC(=O)C(=O)NCc2ccco2)c(C)c1` belongs 109% (active); to `Cc1ccc(NC(=S)NCc2ccccc2Cl)c(C)c1`, -19.8%. In the case of `CN(C)CCOC1c2ccccc2-c2ccccc21`, the inhibition is -5.07%. With `CN(C)C(=S)Nc1ccc(Br)cc1Cl`, the inhibition was 23.8%. To `CCn1c(=O)n(CC)c2cc(N3CCCC3)c(NC(=O)c3ccccc3Br)cc21` belongs -6.78%. As for `CCOC(=O)Cc1csc(NC(=O)Nc2ccccc2)n1`, the inhibition was 46.4%. As for `CCOc1ccccc1-c1cc(C(=O)N2CCOCC2)c2ccccc2n1`, the figure is -10.7%; as for `O=C(NCc1ccccc1)C(c1ccco1)N(C(=O)c1csnn1)c1ccccc1F` (stereo not given), -4.22%.

For the compound `COC(=O)Cc1cnc(NC(=O)CSc2nc(C(C)C)cc(=O)[nH]2)s1`, the inhibition was -7.11%.

As to `N/C(=N\OC(=O)Cc1ccc([N+](=O)[O-])cc1)c1ccccn1`, the inhibition is 124% (active). On to `COC(=O)C(C)n1cnc2c(nnn2-c2cccc(Cl)c2)c1=O` (stereo not given), for which the inhibition is 26%. In the case of `CS(=O)(=O)c1ccccc1C(=O)Nc1ccc2sccc2c1`, the inhibition is -5.25%.

On to `COC(=O)c1c(C)[nH]c(C(=O)NCCc2ccc(S(N)(=O)=O)cc2)c1C`, for which the inhibition was 2.99%. As for `COc1ccc(-c2nc(N)ncc2-c2ccc(Cl)cc2)c(O)c1`, the figure is 8.54%; as for `O=C(Nc1cccc(-c2nnc(-c3ccccc3)o2)c1)C1CCCO1` (stereo not given), 85% (active). As to `COc1cc(/C=N\NC(=O)CNC(=O)c2cccc([N+](=O)[O-])c2)ccc1O`, the inhibition is -6.08%.

As for `COc1ccc(S(=O)(=O)N/N=C\c2ccc(OC)c(COc3ccc(C)cc3[N+](=O)[O-])c2)cc1`, the inhibition is -12.5%. As for `COC(=O)c1cc(S(=O)(=O)N2CCN(c3cc(C)ccc3C)CC2)c[nH]1`, the figure is -9.79%; as for `O=C(Oc1ccc(-c2nc(-c3ccccn3)no2)cc1)c1ccccc1`, 33% (active). As for `CCOC(=O)N1CCN(C(=O)c2ccc3c(c2)N(Cc2ccc(C)cc2)CCS3)CC1`, the figure is -7.18%. For the compound `Cc1cccc(N(Cc2ccccc2)C(=O)c2ccccc2F)c1`, the inhibition is 41.2%. With `CN(C)CCN(Cc1ccccc1)S(=O)(=O)c1csc(C(N)=O)c1`, the inhibition is -1.58%. As for `COc1cc(/C=N/NC(=O)c2ccccc2)ccc1OS(=O)(=O)c1ccccc1`, the inhibition was 31% (active).

For the compound `CN(CC(=O)NCCN1CCOCC1)S(=O)(=O)c1ccc(F)cc1`, the inhibition was -3.65%. To `CC(C)c1ccc(Nc2ncccc2C#N)cc1` belongs 52.3% (active). On to `COc1cc(CC(=O)N2CCC(n3nccc3NC(=O)C3CC3)CC2)cc(OC)c1OC`, for which the inhibition was -10.9%.

As for `O=C(Nc1cccn(Cc2ccccc2Cl)c1=O)NC1CCCCC1`, the inhibition is 33%. As for `Cc1ccc(N(CC(=O)NCC2CCCO2)C(=O)CNS(=O)(=O)c2ccc(Cl)cc2)cc1` (stereo not given), the figure is -7.51%; as for `O=C1Nc2cc(C(=O)N3CCC(N4CCCCC4)CC3)ccc2S/C1=C\c1ccccc1`, -12.8%; as for `O=C(Nc1ccccc1F)c1ccc(Cn2cc(Br)cn2)cc1`, 71.1% (active). Consider `CC1CN(C(=O)CCC(=O)NC2CCN(Cc3ccccc3)CC2)c2ccccc2O1` (stereo not given), for which the inhibition was 10.3%. To `COc1cc(C(=O)NCC2(c3ccccc3)CCCC2)ccc1OC(C)C` belongs 4.68%; to `CSCCC(NS(=O)(=O)c1ccc(C)cc1)C(=O)NCCc1c[nH]c2ccccc12` (stereo not given), -5.02%; to `CCC(C)(C)NC(=O)C(c1ccc(O)cc1)N(Cc1ccco1)C(=O)CCC(=O)Nc1ccccn1` (stereo not given), -12.1%. As for `C/C(=N\NC(=O)c1cccc([N+](=O)[O-])c1)c1cccnc1`, the figure is 11.6%; as for `CNC(=S)N/N=C1\C2CN3CCN(C2)CC1(c1ccccc1)C3`, 14%; as for `COc1ccc(C(C)=O)cc1COc1ccc(Cl)c(C)c1`, 7.61%.

Consider `COC(=O)c1ccc(N2CCOCC2)c(NC(=O)c2ccc(Br)o2)c1`, for which the inhibition is 31.4%. As for `CSc1ccc(/C=N/NC(=O)c2cccc(Cl)c2)cc1`, the figure is 4.92% (active); as for `COc1cccc(N(C(=O)CNC(=O)c2ccco2)C(C(=O)NC2CCCCC2)c2cccnc2)c1` (stereo not given), -9.43%. `O=C(NC(=S)Nc1ccc(Cl)c(C(=O)O)c1)c1cncc(Br)c1`: the inhibition is 14.6%. As for `O=C(OCC(=O)N1CCCC1)c1ccco1`, the figure is 24.9%. Turning to `CCN(Cc1ccccc1)C(=O)CCS(=O)(=O)c1ccc2c(c1)oc(=O)n2C`, the inhibition is 0.994%.

For `CCOCCCNC(=O)c1cc2c(=O)n3ccccc3nc2s1`, the inhibition was 74.5% (active). As for `Cc1ccccc1N1CC(c2nc3ccccc3[nH]2)CC1=O` (stereo not given), the figure is -11.9%.

As usually defined, the inhibition is the change of the read-out against control, counted positive when it falls.
